HEK293 tox: Cytotoxic Profiling in HEK 293 Cell Line of Diverse Libraries Using Quantitative High-Throughput Screening; HEK 293 viability, ATP luminescence (CellTiter-Glo), 48-72 h; Potency, µM (series often up to 115 µM), without a hit: at the highest dose activity change, negative = cytotoxicity, actives largely listed as inhibitors; 6.6% of 94,000 active; AID 1345083, 2018; further: nearly all actives have a fitted effect of over 60% in size
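Read-out: CellTiter-Glo ATP luminescence. Cells: HEK 293, 250 cells/well. Exposure: 48 or 72 hr, 37 degree Celsius.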
Luciferase inh: Firefly luciferase inhibition profiling of diverse chemical library using quantitative high-throughput screening; purified P. pyralis luciferase, luminescence, biochemical; AID 1347043, 2019; 2.5% of 76,000 active; Potency, µM (titrated, usually from 115 µM), hits mostly inhibitors; Luciferin 4-monooxygenase (Photinus pyralis), P08659; further: nearly all actives have a fitted effect of over 65% in size
Target sequence (P08659 whole entry, looked up): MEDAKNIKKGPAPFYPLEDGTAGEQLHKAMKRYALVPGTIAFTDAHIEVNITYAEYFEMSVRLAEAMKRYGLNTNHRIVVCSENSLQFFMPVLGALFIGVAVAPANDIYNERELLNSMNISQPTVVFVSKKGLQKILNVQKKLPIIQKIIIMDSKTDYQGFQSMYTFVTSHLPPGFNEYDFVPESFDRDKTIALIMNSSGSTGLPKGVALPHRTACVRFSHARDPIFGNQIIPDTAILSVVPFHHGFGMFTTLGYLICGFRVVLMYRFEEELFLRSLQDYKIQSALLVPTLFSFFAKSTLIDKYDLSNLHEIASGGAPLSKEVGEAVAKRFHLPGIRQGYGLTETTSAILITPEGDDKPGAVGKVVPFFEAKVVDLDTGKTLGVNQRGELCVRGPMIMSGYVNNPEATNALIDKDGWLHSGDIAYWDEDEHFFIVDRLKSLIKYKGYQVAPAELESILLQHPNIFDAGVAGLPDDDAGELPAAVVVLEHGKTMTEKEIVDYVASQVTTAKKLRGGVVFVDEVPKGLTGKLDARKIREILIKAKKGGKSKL
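FLuc 10nM, D-luciferin 10uM, ATP 10uM, Mg acetate 10mM, Tris acetate pH 7.5, Tween/BSA; cpd qHTS; enzyme added last; CCD luminescence.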
GPT2 inh: Primary qHTS assay for inhibitors of Glutamate pyruvate transaminase 2 (GPT2) | Alanine aminotransferase 2 (Homo sapiens), Q8TD30 | Recombinant GPT2, coupled pyruvate oxidase/HRP Amplex Red fluorescence | Potency, µM (highest dose often 57.7 µM), without a hit: at the top dose activity change, negative = inhibition, usual class: inhibitors | 0.25% of 100,000 active | AID 1671188, 2021; further: nearly all actives have a fitted effect of over 60% in size
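Inhibition is scored from Amplex Red fluorescence generated when pyruvate oxidase and HRP act on pyruvate released by GPT2. Reactions contain 10ng/uL enzyme, 250uM a-KG and 2mM L-alanine and run 30 min at room temperature.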
NPR1 antag: Natriuretic polypeptide receptor (hNpr1) antagonism - Primary qHTS | AID 1347048, 2019 | Potency, µM (titrated, usually from 46.3 µM), without a hit: top-dose activity change, negative = inhibition, hits mostly inhibitors | 1.6% of 76,000 active | HEK293 hNpr1 GloSensor cGMP, ANP-stimulated luminescence | Atrial natriuretic peptide receptor 1 (Homo sapiens), P16066; calls by dose curve; further: nearly all actives have a fitted effect of over 60% in size
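Compound pre-incubated 30 min at room temperature on GloSensor-loaded HEK293 cells stably carrying hNpr1 and the pGS-40F cGMP biosensor. Stimulation uses hNppA at 0.1 nM final; luminescence is taken at baseline and 20 min post-agonist.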
3T3 cytotox: Cytotoxic Profiling in NIH 3T3 Cell Line of Diverse Libraries Using Quantitative High-Throughput Screening | NIH 3T3 viability, CellTiter-Glo ATP luminescence, 48-72 h | Potency, µM (titrated, usually from 96.7 µM), without a hit: top-dose activity change, negative = cytotoxicity, most hits filed as inhibitors | 4.3% of 94,000 active; further: nearly all actives have a fitted effect of over 55% in size
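Luminescent ATP readout (CellTiter-Glo, 10 min RT) after 48 or 72 hr compound exposure of NIH 3T3 cells seeded at 400 cells/well in 1536-well format; quantitative HTS.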
* marks the source's active call; other numbers are inactive results; i = inactive; ? = inconclusive; . = not tested or not shown; [ ] = dose if it differs, or a comment. Most compounds without a hit are left out; they make up all but 10% or so of the library. Unless noted, the call rests on the fitted dose curve; in most records, active means well fitted curve in the direction sought with a large enough effect; inconclusive means small, poorly fitted or top-dose-only effect, or another doubt; inactive means no such curve, though single readings can be large; an effect the other way counts as inactive or inconclusive. On the % scale 0 is the no-effect control and ±100 the full control effect; potency means the concentration at half of the fitted maximal effect.

SMILES	HEK293 tox	Luciferase inh	GPT2 inh	NPR1 antag	3T3 cytotox
CN1CCN(c2cc(=O)c3ccnc(-c4ccnn4C)c3o2)CC1	-7%[172 µM]	i	1%[88.5 µM]	2%[70.6 µM]	40µM*
O=C(NC1CCN(c2cc(-c3ccc(Cl)cc3)[nH]n2)CC1)c1cccc(F)c1	?	i	i	2%	-3%
O=c1c2nc(N3CCC(c4ccccc4)CC3)ccc2ncn1-c1cccnc1	?	?	1%[88.5 µM]	3%[70.6 µM]	?
COc1ccc(C(=O)N[C@@H]2CCC[C@@H]2C(=O)N2CCN(c3cccc(OC)c3)CC2)cc1	-27%	i	i	4%	-18%
O=[S+]1([O-])NCC2(CCCN(Cc3ccc(OC(F)(F)F)cc3)C2)Nc2ccccc21 (configuration not stated)	?	i	-13%	-25%	45µM*
Cc1nn(-c2ccccc2)c2c1C(C)N(C1CCN(C(=O)NC(C)C)C1)C2=O (configuration not stated)	-20%	.	.	.	?
O=C(Nc1cnc(-c2ccc(C(F)(F)F)cc2)nc1)C1CCOC1 (configuration not stated)	?	18µM*	i	-20%	?
O=C(OCc1ccccc1)N1CCOCC12CCN(Cc1ccc(O)cc1)CC2	?	i	i	-10%[70.6 µM]	79µM*
CC(=O)Nc1ccc(C(=O)NC2CCN(c3cc(-c4ccccc4)[nH]n3)CC2)cc1	-22%	i	i	-12%	?
CN(C)Cc1ccc(-c2cc3c(ccn3C)c(C(=O)NCc3cccnc3)n2)cc1	?	i	2%[88.5 µM]	4%[70.6 µM]	?
COC(=O)c1cccc2nc([C@H]3CCN(Cc4ccccc4C)C3)oc12	89µM*	i	5%[88.5 µM]	4%[70.6 µM]	?
CN1CCCN(S(=O)(=O)c2cn(C)cn2)c2ccccc21	-1%	i	-5%	-4%	-1%
O=C1COCC2(CN(Cc3ccsc3)C2)CN1Cc1cccc(OC(F)(F)F)c1	63µM*	i	-7%[88.5 µM]	-19%[70.6 µM]	45µM*
Cc1ccc(CC(=O)N2C[C@@H](COc3ccccc3)[C@H](C(N)=O)C2)cc1	-13%	i	i	0%	-17%
COc1ccc(-n2nc(C3CCN(C(=O)c4ccccc4F)CC3)[nH]c2=O)cc1	-5%	i	i	-6%	-9%
COc1ccc(-c2cc(-c3c(C)noc3C)c3cncn3c2)cc1	?	i	-14%[88.5 µM]	-3%[70.6 µM]	?
COCCN1CC2(CCCN(Cc3ccc4cccc(F)c4n3)C2)CCC1=O (configuration not stated)	4%	i	1%	3%	-1%
CC1CCN(C(=O)C[C@@H]2c3nc(NC(=O)c4ccc(F)cc4)sc3C[C@@H]3[C@](C)(CO)[C@H](O)CC[C@]32C)CC1	?	i	-6%	0%	79µM*
Cc1ccc(Cn2cc(-c3ccncc3)cc2C(=O)NCc2ccc(N(C)C)cc2)cc1	45µM*	i	-9%	0%	?
COc1ccc(CN(Cc2ccc(OC)cc2)[C@@H]2CO[C@H](CNC(=O)CC(C)(C)C)[C@H]2O)cc1	71µM*	i	-3%	1%	?
Cc1ccc(-c2noc(-c3nc(C4CC4)no3)n2)cc1	-3%	i	i	1%	3%
CCc1cccc(NC(=O)Cn2c(-c3ccccc3)nc(C)c(CCO)c2=O)c1	?	i	-6%	-14%	?
CN(C1CCc2nn(CC3CC3)c(=O)n2CC1)S(C)(=O)=O (configuration not stated)	-8%	i	2%	9%	-16%
Cc1nn(-c2ccccc2)c(Oc2ccccc2F)c1CCC(=O)N1CCSCC1	35µM*	i	?	-17%	?
O=C(NCCc1nc(-c2cccnc2)n[nH]1)C1CNCCO1 (configuration not stated)	-1%	i	2%	7%	i
SMILES	HEK293 tox	Luciferase inh	GPT2 inh	NPR1 antag	3T3 cytotox
COc1cccc(C(=O)N2CCC(N3C(=O)c4c(c(C)nn4-c4ccccc4)C3C(C)C)CC2)c1 (configuration not stated)	45µM*	.	.	.	35µM*
CCN1c2cc(C(=O)NCc3cccc(C(F)(F)F)c3)ccc2C(=O)N2CCCCCC21 (configuration not stated)	18µM*	i	i	?	?
O=C(NCc1ccncc1)[C@@H]1C[C@@H](c2ccc(F)cc2)N(Cc2ccccc2)C1	?	i	-11%[88.5 µM]	2%[70.6 µM]	-16%[138 µM]
Cc1ccc2nc([C@H]3CCN(Cc4ccccn4)C3)[nH]c2c1	50µM*	40µM*	?	-6%[70.6 µM]	?
O=c1c2nc(-c3ccccc3)ccc2ncn1Cc1ccccn1	-10%[172 µM]	i	-18%[88.5 µM]	1%[70.6 µM]	79µM*
O=C(NCc1cccs1)C1CCCCN1Cc1ccc(-c2ccsc2)cc1 (configuration not stated)	28µM*	.	-20%	.	25µM*
CCOc1ccc(CC(=O)NC2CCN(c3cc(-c4cccs4)[nH]n3)C2)cc1 (configuration not stated)	45µM*	i	?	0%	16µM*
Cc1cc(C)n(CC(=O)N2CC[C@@H](n3c(=O)n(C)c4cccnc43)C2)n1	-9%	.	i	.	-25%
COc1ncccc1-c1cnc2[nH]cc(CC(=O)Nc3cc(C)nn3C)c2c1	?	i	4%[88.5 µM]	-25%[70.6 µM]	?
CCCCS(=O)(=O)N1CCC(C2CCNC2)CC1 (configuration not stated)	-25%	i	-21%	1%	-12%
O=C(C[C@@H]1CCNC[C@@H]1Cc1cc(CN2CCOCC2)on1)N1CCN(c2ccccc2)CC1	0%	i	-23%	-9%	-5%
COc1cccc(CN2CCc3nc(C(C)C)nc(-c4ccc(O)cc4)c3CC2)c1	?	i	i	-1%	?
Cc1nn(-c2ccccc2)c2c1C(C)N(C1CCN(C(=O)c3ccc(F)cc3)C1)C2=O (configuration not stated)	45µM*	.	.	.	?
COc1ccccc1-c1ccc(CN2CCC(NC(=O)Cc3cccc(Cl)c3)C2)cc1 (configuration not stated)	?	.	0%	.	?
Cc1c(Cl)c(C(=O)N2CCCC(C)(Cc3ccc4c(c3)OCO4)C2)nn1C (configuration not stated)	?	32µM*	-7%	-23%	?
C#CCNC(=O)C1CCN(c2nccc(Nc3ccc(C)cc3)n2)CC1	50µM*	.	i	.	?
CC1CCCCN1CCCOC(=O)c1ccc(OC2CCCCC2)cc1 (configuration not stated)	.	.	i	.	.

Bioassay records (PubChem BioAssay)
